# Experimental data reported in PubChem BioAssay.
# Calls of active or inactive are those of the source.
# Assays:
# Albumin (Bos taurus) = Albumin (Bos taurus) (UniProt P02769); assay: compounds binding labelled BSA control protein – biochemical, small-molecule microarray, Alexa647 label, 635/667 nm fluorescence, artefact control for SMM control protein annotation, profiling panel (AID 1118); settings: BSA-A647 binding, fluorescence 635 nm, higher = more signal;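 note: score merges 667 nm emission intensity and signal-to-noise per printed compound spot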
# [1] = probe aXIP binding to arrayed compounds – biochemical, NeuroSMM set, 635/667 nm fluorescence, primary screen (AID 1119); settings: small-molecule microarray, higher = more signal, called active from +8 up or from −8 down;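 note: probe is the protein aXip251-270 applied at 1 µg/mL to compound-printed slides; binding of probe to printed compounds measured as 667 nm fluorescence plus signal to noise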
# [2] = probe aNOTCH3 binding on compound microarray – biochemical, small-molecule microarray, 635/667 nm fluorescence, primary screen (AID 1120); settings: higher = more signal;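 note: probe is a biotin-tagged antibody raised against NOTCH3 rather than NOTCH3 protein; score merges spot fluorescence near 667 nm with spot signal to noise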
# [3] = probe aNOTCH2 binding on compound microarray – biochemical, small-molecule microarray, 635/667 nm fluorescence, primary screen (AID 1121); settings: higher = more signal;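 note: score merges feature fluorescence read at 667 nm with its signal to noise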
# [4] = biological target: Carbonic anhydrase 2 (Homo sapiens) (UniProt P00918); assay: compounds binding carbonic anhydrase 2 – biochemical, small-molecule microarray, Alexa647-labelled CAII, profiling panel (AID 1122); settings: CAII-A647 binding fluorescence, higher = more signal
# [5] = COS7 lysate on small-molecule microarray, probe aHis, 635 nm (AID 1123); settings: COS7 cell lysate, fluorescence, higher = more signal;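 note: z-score combines 667nm fluorescence intensity with signal-to-noise per printed compound spot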
# [6] = probe aLAP1 signal on lysate-treated microarray – cell lysate, small-molecule microarray, COS7 lysate, primary screen (AID 1124); settings: probe aLAP1, fluorescence, higher = more signal;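 note: lysate comes from COS7 cells expressing LAP1 and is applied at 0.3 µg/mL; score merges spot fluorescence near 667 nm with signal-to-noise over triplicate slides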
# Sam68 (KHDRBS1) = assay: compounds binding KHDRBS1 protein – biochemical, small-molecule microarray, 635 nm fluorescence, primary screen (AID 1125); settings: higher = more signal;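 note: score merges 667 nm channel intensity with signal to noise over triplicate slides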
# [7] = tested on: Chordin-like protein 2 (CHRDL2); assay: compounds binding chordin-like 2 – biochemical, small-molecule microarray, 635 nm fluorescence, primary screen (AID 1126); settings: fluorescence 635 nm, higher = more signal;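 note: printed compound slides probed with Chrdl2 protein at 4 µg/mL for 1 h at 4 C; score merges 667 nm emission intensity with signal to noise over three replicate slides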
# [8] = biological target: Concanavalin-A (Canavalia ensiformis) (UniProt P02866); assay: compounds binding concanavalin A lectin – biochemical, small-molecule microarray, Alexa647 label, 635 nm, artefact control for SMM control protein annotation, primary screen (AID 1127); settings: ConA-A647 binding fluorescence, higher = more signal;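 note: z combines 667 nm emission intensity with signal-to-noise across three replicate slides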
# Chain of Concanavalin-A (Canavalia ensiformis) (P02866 whole entry, looked up): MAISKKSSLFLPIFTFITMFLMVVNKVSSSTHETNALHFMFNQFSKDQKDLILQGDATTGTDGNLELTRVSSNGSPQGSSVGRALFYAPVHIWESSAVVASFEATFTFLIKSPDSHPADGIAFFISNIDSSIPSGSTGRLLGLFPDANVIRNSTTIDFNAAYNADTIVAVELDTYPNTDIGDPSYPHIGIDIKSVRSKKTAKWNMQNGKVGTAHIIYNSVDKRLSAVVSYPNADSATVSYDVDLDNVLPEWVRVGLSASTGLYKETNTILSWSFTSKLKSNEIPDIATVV
# Chain of Albumin (Bos taurus) (P02769 whole entry, looked up): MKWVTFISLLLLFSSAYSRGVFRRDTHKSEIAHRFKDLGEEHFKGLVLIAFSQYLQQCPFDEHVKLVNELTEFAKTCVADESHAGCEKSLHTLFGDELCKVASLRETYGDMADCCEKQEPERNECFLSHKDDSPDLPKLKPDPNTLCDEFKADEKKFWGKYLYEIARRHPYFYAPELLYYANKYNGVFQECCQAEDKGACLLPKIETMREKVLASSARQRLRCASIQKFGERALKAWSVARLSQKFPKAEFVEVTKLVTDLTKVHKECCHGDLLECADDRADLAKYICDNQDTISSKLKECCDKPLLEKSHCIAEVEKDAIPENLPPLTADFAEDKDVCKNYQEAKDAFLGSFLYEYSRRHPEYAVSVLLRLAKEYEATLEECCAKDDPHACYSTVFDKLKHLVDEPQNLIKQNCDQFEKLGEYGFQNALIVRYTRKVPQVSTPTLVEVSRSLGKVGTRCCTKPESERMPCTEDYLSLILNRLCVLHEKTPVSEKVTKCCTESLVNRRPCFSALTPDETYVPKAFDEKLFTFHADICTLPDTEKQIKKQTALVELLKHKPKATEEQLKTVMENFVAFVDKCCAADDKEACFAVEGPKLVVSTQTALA
structure (smiles),measurement,setting,value
COc1cc(NN2C(C(O)C3CCCCC3)C=CC3C(=O)N(C)C(=O)C32)cc(OC)c1OC (stereo not given),composite z-score,Albumin (Bos taurus),1.04
same,composite Z-score,[1],1.37 (inactive)
same,composite z-score,[2],0.678
same,composite z-score,[3],0.22
same,composite z-score,[4],0.424
same,composite z-score,[5],2.78
same,composite z-score,[6],0.339
same,composite z-score,Sam68 (KHDRBS1),1.32
same,composite z-score,[7],-0.531
same,composite z-score,[8],1.15
O=C1NC(=O)C2C1C=CC(C(O)c1ccccn1)N2Nc1ccc(Cl)cc1Cl (stereo not given),composite z-score,Albumin (Bos taurus),1.02
same,composite Z-score,[1],0.222 (inactive)
same,composite z-score,[2],0.0773
same,composite z-score,[3],0.0554
same,composite z-score,[4],0.815
same,composite z-score,[5],3.23
same,composite z-score,[6],0.048
same,composite z-score,Sam68 (KHDRBS1),0.25
same,composite z-score,[7],-0.44
same,composite z-score,[8],0.786
O=c1cccc(-c2ccc(F)cc2)o1,composite z-score,Albumin (Bos taurus),0.445
same,composite Z-score,[1],-0.261 (inactive)
same,composite z-score,[2],0.176
same,composite z-score,[3],-0.0527
same,composite z-score,[4],-0.114
same,composite z-score,[5],-0.218
same,composite z-score,[6],0.403
same,composite z-score,Sam68 (KHDRBS1),0.501
same,composite z-score,[7],0.556
same,composite z-score,[8],0.354
NC(=O)[C@H]1[C@@H]2C(=O)O[C@@H](c3ccccc3)[C@@H](c3ccccc3)N2[C@@H](c2ccc(O)cc2)[C@]12C(=O)Nc1ccc(C#CC3=CCCCC3)cc12,composite z-score,Albumin (Bos taurus),0.396
same,composite Z-score,[1],0.224 (inactive)
same,composite z-score,[2],-0.0273
same,composite z-score,[3],-0.156
same,composite z-score,[4],0.293
same,composite z-score,[5],2.13
same,composite z-score,[6],0.249
same,composite z-score,Sam68 (KHDRBS1),0.662
same,composite z-score,[7],-0.758
same,composite z-score,[8],0.565
C=C(COC)/C(=C/C[C@@H](OC(=O)c1ccncc1)c1ccccc1OCCO)c1cc(C(=O)OC)ccc1OC,composite z-score,Albumin (Bos taurus),0.247
same,composite Z-score,[1],-0.476 (inactive)
same,composite z-score,[2],-0.171
same,composite z-score,[3],-0.132
same,composite z-score,[4],0.803
same,composite z-score,[5],0.107
same,composite z-score,[6],0.748
same,composite z-score,Sam68 (KHDRBS1),-0.227
same,composite z-score,[7],-1.12
same,composite z-score,[8],-0.71
CCOC(=O)C1=CC[C@@H](c2ccccc2)N(S(=O)(=O)c2ccc(C)cc2)[C@H]1C=Cc1ccccc1,composite z-score,Albumin (Bos taurus),0.725
same,composite Z-score,[1],0.206 (inactive)
same,composite z-score,[2],0.0372
same,composite z-score,[3],-0.0569
same,composite z-score,[4],0.707
same,composite z-score,[5],1.03
same,composite z-score,[6],0.827
same,composite z-score,Sam68 (KHDRBS1),0.602
same,composite z-score,[7],-0.19
same,composite z-score,[8],0.81
CN(C)C(=O)[C@]1(CCS(=O)(=O)c2ccccc2)N=C(c2ccc(OCCCO)cc2)O[C@@H]1c1ccccc1,composite z-score,Albumin (Bos taurus),0.907
same,composite Z-score,[1],0.462 (inactive)
same,composite z-score,[2],0.201
same,composite z-score,[3],-0.0676
same,composite z-score,[4],0.769
same,composite z-score,[5],2.99
same,composite z-score,[6],0.565
same,composite z-score,Sam68 (KHDRBS1),1.3
same,composite z-score,[7],-0.0707
same,composite z-score,[8],0.937
O=C1C2C=CC(C(O)c3ccco3)N(Nc3ccccc3)C2C(=O)N1c1ccccc1 (stereo not given),composite z-score,Albumin (Bos taurus),0.507
same,composite Z-score,[1],0.0089 (inactive)
same,composite z-score,[2],-0.153
same,composite z-score,[3],-0.141
same,composite z-score,[4],0.757
same,composite z-score,[5],0.467
same,composite z-score,[6],-0.102
same,composite z-score,Sam68 (KHDRBS1),-0.161
same,composite z-score,[7],-0.727
same,composite z-score,[8],-0.222
C=C(/C(=C/C[C@H](OC(=O)c1ccncc1)c1cccc(OCCO)c1)c1cnc2ccccc2c1)C(C)C,composite z-score,Albumin (Bos taurus),-0.134
same,composite Z-score,[1],-1.19 (inactive)
same,composite z-score,[2],0.0306
same,composite z-score,[3],-0.0264
same,composite z-score,[4],0.942
same,composite z-score,[5],0.301
same,composite z-score,[6],1.04
same,composite z-score,Sam68 (KHDRBS1),1.23
same,composite z-score,[7],1.33
same,composite z-score,[8],0.898
O=c1cccc(-c2ccco2)o1,composite z-score,Albumin (Bos taurus),0.167
same,composite Z-score,[1],0.207 (inactive)
same,composite z-score,[2],0.0522
same,composite z-score,[3],-0.127
same,composite z-score,[4],0.25
same,composite z-score,[5],0.193
same,composite z-score,[6],0.462
same,composite z-score,Sam68 (KHDRBS1),0.969
same,composite z-score,[7],1.05
same,composite z-score,[8],0.495
C#C[C@@H](CC)O[Si](C#CCCCC#N)(C(C)C)C(C)C,composite z-score,Albumin (Bos taurus),0.202
same,composite Z-score,[1],-0.608 (inactive)
same,composite z-score,[2],-0.0391
same,composite z-score,[3],-0.174
same,composite z-score,[4],0.797
same,composite z-score,[5],1.59
same,composite z-score,[6],-0.252
same,composite z-score,Sam68 (KHDRBS1),0.441
same,composite z-score,[7],0.106
same,composite z-score,[8],-0.193
CCCNC(=O)[C@@]1(Sc2ccc(C)cc2)CC(=O)N(C(C)C)[C@@H]1c1ccc(CO)cc1I,composite z-score,Albumin (Bos taurus),-0.249
same,composite Z-score,[1],0.292 (inactive)
same,composite z-score,[2],-0.219
same,composite z-score,[3],-0.163
same,composite z-score,[4],0.771
same,composite z-score,[5],1.22
same,composite z-score,[6],0.846
same,composite z-score,Sam68 (KHDRBS1),0.58
same,composite z-score,[7],-2.46
same,composite z-score,[8],-0.818
CC(C)C(=C=CC[C@H](O)c1cccc(OCCO)c1)CCO,composite z-score,Albumin (Bos taurus),0.361
same,composite Z-score,[1],0.372 (inactive)
same,composite z-score,[2],-0.173
same,composite z-score,[3],-0.14
same,composite z-score,[4],0.512
same,composite z-score,[5],0.397
same,composite z-score,[6],-0.207
same,composite z-score,Sam68 (KHDRBS1),-0.126
same,composite z-score,[7],-0.298
same,composite z-score,[8],-0.0543
COc1ccc(C(O)C2C=CC3C(=O)N(c4ccccc4)C(=O)C3N2Nc2ccccc2F)cc1 (stereo not given),composite z-score,Albumin (Bos taurus),0.894
same,composite Z-score,[1],0.319 (inactive)
same,composite z-score,[2],0.154
same,composite z-score,[3],0.12
same,composite z-score,[4],0.399
same,composite z-score,[5],1.69
same,composite z-score,[6],1.14
same,composite z-score,Sam68 (KHDRBS1),1.2
same,composite z-score,[7],-0.798
same,composite z-score,[8],0.515
CC(C)(C)OC(=O)CC[C@]1(C(=O)N2CCCCC2)COC(c2ccc(OCCCO)cc2)=N1,composite z-score,Albumin (Bos taurus),0.939
same,composite Z-score,[1],1.28 (inactive)
same,composite z-score,[2],0.286
same,composite z-score,[3],0.0341
same,composite z-score,[4],0.862
same,composite z-score,[5],2.68
same,composite z-score,[6],1.05
same,composite z-score,Sam68 (KHDRBS1),1.14
same,composite z-score,[7],-0.538
same,composite z-score,[8],1.11
COC(=O)C1N=C(c2ccc(OCCCO)cc2)N(c2ccccc2)O1 (stereo not given),composite z-score,Albumin (Bos taurus),0.878
same,composite Z-score,[1],0.608 (inactive)
same,composite z-score,[2],0.187
same,composite z-score,[3],-0.0073
same,composite z-score,[4],0.403
same,composite z-score,[5],1.1
same,composite z-score,[6],0.382
same,composite z-score,Sam68 (KHDRBS1),1.14
same,composite z-score,[7],0.236
same,composite z-score,[8],1.11
